From PubChem BioAssay
An excerpt weighted towards active compounds, which were near 4.6% of everything screened.
TRHR enhancer-1 – allosterically enhances the human TRH receptor. P34981. TRHR cells, fluo-8 calcium fluorescence, EC20 TRH enhancement. enhancement, % at 2 µM. 360,000 compounds, 0.66% hits. AID 493056; in the data active means enhancement above about 30%; further: 0% is about no effect
Target sequence (P34981 whole entry, looked up): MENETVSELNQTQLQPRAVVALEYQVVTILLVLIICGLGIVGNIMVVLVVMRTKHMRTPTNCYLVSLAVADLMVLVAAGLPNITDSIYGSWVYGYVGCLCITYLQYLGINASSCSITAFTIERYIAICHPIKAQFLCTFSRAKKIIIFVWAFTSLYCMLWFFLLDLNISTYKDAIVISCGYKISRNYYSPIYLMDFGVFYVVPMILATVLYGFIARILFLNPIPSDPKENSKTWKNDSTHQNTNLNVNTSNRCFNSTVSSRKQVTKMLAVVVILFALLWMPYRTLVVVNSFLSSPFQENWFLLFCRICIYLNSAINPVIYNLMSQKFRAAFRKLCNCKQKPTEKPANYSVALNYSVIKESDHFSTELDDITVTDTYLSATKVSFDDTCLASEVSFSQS
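TRHR-expressing cells loaded with fluo-8 calcium dye were read kinetically (ex 480/em 530) during compound addition, then stimulated with an EC20 of TRH (10 nM final). Enhancement of the Gq-mediated intracellular calcium response was scored.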
D1 potentiator – human D1 dopamine receptor positive modulation; AID 504651; HEK293 TREx D1 cells, calcium flux, dopamine EC20 potentiation; potentiation, % at 10 µM; 360,000 compounds, 0.036% hits; in the data active means potentiation above about 30%; further: 0% is about no effect
D1 antag – human D1 dopamine receptor antagonism; P21728; HEK293 TREx D1 cells, calcium flux, dopamine EC80; stronger effect = lower value; activity change, negative = inhibition, % at 10 µM; 360,000 compounds, 3.2% hits; in the data active means activity change below about -30%; further: on the % scale 0 is the no-effect control and ±100 the full control effect
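Allosteric or orthosteric antagonism assessed as attenuation of the calcium response to EC80 dopamine, added 180 s after compound, in induced HEK293 Trex D1 cells loaded with no-wash calcium dye.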
D1 agonist – human D1 receptor agonism. P21728. HEK293 T-REx D1 cells, calcium flux, agonist mode. 360,000 compounds, 1% hits. activation, % at 2 µM; in the data active means activation above about 30%; further: 0% is about no effect
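Tetracycline-induced HEK293 TREx D1 cells, force-coupled to calcium signalling, were dye-loaded with a no-wash calcium kit. Compound was pin-added after a 10 s baseline. Fluorescence was read kinetically at 1 cycle/s for 180 s, with calcium rises flagged as agonism.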
TRHR agonist-1 – agonists of human TRH receptor; activation, % at 2 µM; 360,000 compounds, 0.18% hits; AID 493084; P34981; TRHR cells, calcium flux fluo-8, FDSS agonist mode; in the data active means activation above about 30%; further: 0% is about no effect
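TRHR-expressing cells loaded with fluo-8 calcium dye; 23 nL library compound pin-transferred, kinetic FDSS fluorescence (Ex 480/Em 530) recorded about 180 s for agonist-induced calcium release, before a 10 nM TRH EC20 addition for potentiator mode.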
TRHR enhancer-2 – human TRH receptor allosteric enhancement confirmation | activity change, negative = inhibition, % at 46.1 µM | TRH receptor cell assay, enhancer confirmation qHTS | shares compounds with TRHR enhancer-1 | 970 tested, under 10 active | AID 493076;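 further: compound effect scored on response to added TRH at EC20 of 10 nM; 0% is about no effect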
TRHR agonist-2 – confirmation of human TRH receptor agonists; 970 compounds, 8% hits; Potency, µM (top dose mostly 46.1 µM), for inactives: at the top dose activation, most hits filed as activators; shares compounds with TRHR enhancer-1; TRHR-expressing cells, agonist activation read-out; further: potency means the concentration at half of the fitted maximal effect; 0% is about no effect; nearly all actives have a fitted effect of over 75% in size
An asterisk follows results filed as active; ? = inconclusive; / = not tested or not shown. Unless noted, the call rests on the fitted dose curve; in most records, active means well fitted curve in the direction sought with a large enough effect; inconclusive means small, poorly fitted or top-dose-only effect, or another doubt; inactive means no such curve, though single readings can be large; an effect the other way counts as inactive or inconclusive.

SMILES	TRHR enhancer-1	D1 potentiator	D1 antag	D1 agonist	TRHR agonist-1	TRHR enhancer-2	TRHR agonist-2
OCC1(CCc2ccccc2)CCN(Cc2ccccc2Cl)CC1	60.3*	-5.5	19.7	8.1	3.0	-5.3	4.8%
Cc1nc(CC(=O)Nc2ccc(N(C)C)cc2)cs1	-2.1	2.0	2.7	0.3	0.6	/	/
COc1ccc(C(CNC(=O)c2cccc([N+](=O)[O-])c2)N2CCOCC2)cc1 (stereo unspecified)	0.8	-0.8	1.1	-1.9	-0.3	/	/
COc1cccc(C(C)NC(=S)NCc2ccc(F)cc2)c1 (stereo unspecified)	-8.9	-1.5	-3.3	15.7	1.4	/	/
CCc1nc(SC)[nH]c(=O)c1C	43.1*	-1.1	26.0	1.3	-1.0	-0.8	-0.3%
Cc1ccc(-n2ncc(C(=O)Nc3ccc4c(c3)OCO4)c2C2CCN(C(=O)OC(C)(C)C)CC2)cc1	3.4	-2.1	-1.9	0.5	0.2	/	/
COc1ccc(CCNC(=O)CSc2nc(N)c(C#N)c(-c3cccs3)c2C#N)cc1OC	26.1	-4.8	0.5	1.0	141.0*	0.5	-0.3%
CC1CCCN(CCOCCOc2ccc(Cl)cc2Br)C1 (stereo unspecified)	-14.4	-9.2	-26.5	27.7	15.2	/	/
CCc1ccc(C(=O)NCC2COc3ccccc3O2)o1 (stereo unspecified)	60.4*	0.9	1.2	4.7	0.1	-8.2	1.1%
CCOC(=O)c1c(NC(=O)Cn2c(C)nc3ccccc32)sc2c1CCC2	60.1*	-4.1	3.2	6.4	-0.8	-5.3	5.5%
Cc1ccc(NC(=O)c2ccc(S(=O)(=O)Nc3c(C)n(C)n(-c4ccccc4)c3=O)cc2)nc1	3.0	-4.3	7.0	4.1	-0.4	/	/
Cc1ccc(S(=O)(=O)NCc2ccc(C(=O)NC3CC3)cc2)cc1	-0.7	-2.6	-6.4	1.9	0.0	/	/
Cn1c(=O)[nH]c(=O)c2c1nc(NCc1ccccc1)n2Cc1ccc(F)cc1	48.3*	-7.0	-9.8	1.2	-0.8	5.3	0.9%
COc1ccc(OC)c(/C=C/c2nc3ccccc3[nH]c2=O)c1	-3.8	-0.8	-2.2	61.6*	26.4	4.9	18.4µM*
COc1ccc(NC(=O)CCS(=O)(=O)c2cc3c4c(c2)CCN4C(=O)CC3)cc1OC	-2.2	-2.5	7.6	3.0	0.8	/	/
COc1cccc(NC(=O)CN2C(=O)NC(C)(CC(C)C)C2=O)c1 (stereo unspecified)	52.2*	-9.5	1.7	1.3	0.3	-1.7	-0.6%
CN(C)CCCNC1=CC(=O)CC(c2ccccc2)C1 (stereo unspecified)	55.8*	-0.6	-0.5	-1.3	-0.1	11.7	-0.6%
Cc1ccc(NCC(=O)Nc2ccc(Br)cc2)cc1C	70.3*	-7.5	-48.1*	4.5	0.0	4.1	-0.3%
CCOC(=O)c1ccc(NC(=O)CC(C)n2nc(C)cc2C)cc1 (stereo unspecified)	-3.7	-0.4	-9.0	5.4	0.5	/	/
C[N+](C)(C)CCOC(N)=O	4.4	-4.2	1.9	9.3	28.8	2.9	4.3%
CCSc1oc(-c2ccc(F)cc2)nc1S(=O)(=O)c1ccc(C)cc1	-1.3	0.6	7.2	21.0	1.5	/	/
COc1ccc(CCNC(=O)CN2CCOc3ccccc32)cc1OC	58.4*	-0.3	-17.9	-3.7	0.0	1.3	-0.2%
Oc1ccc(C(c2nnnn2C2CCCC2)N2CCc3ccccc3C2)cc1 (stereo unspecified)	0.7	-1.4	4.3	1.6	44.6*	-12.5	0.7%
CC(=O)Nc1ccc(S(=O)(=O)N2CCC(n3c(C(F)(F)F)nc4cccnc43)CC2)cc1	4.0	1.5	-7.0	5.1	0.1	/	/
Cc1ccc(NC(=O)CCn2c(=S)oc3ccccc32)cc1F	1.7	1.8	8.4	1.2	-0.7	/	/
CCN(CC)c1ccc(/C=C2\SC(N)=NC2=O)cc1	26.7	0.0	8.2	59.7*	29.2	0.7	?
